PubChem BioAssay (NCI)
The panel holds about 79,000 compounds, 15% with a hit somewhere; the sample as a whole holds those more often. A number with no mark means an inactive call. Activity calls are given as the source filed them. Rule as the data show it: active = growth inhibition above about 70%; inactive = the rest.

Key:
[1] = NCI Yeast Anticancer Drug Screen. Data for the rad50 strain (AID 155);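 also: 0% = growth of vehicle-only cultures of the same strain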; conditions: S. cerevisiae rad50 strain growth inhibition; at 50.0 µM; active compounds read high
Method in brief: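 DNA repair mutant yeast, compound exposure, growth read-out; inhibition is taken relative to vehicle.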

[2] = NCI Yeast Anticancer Drug Screen. Data for the mec2-1 strain (AID 157); conditions: S. cerevisiae mec2-1 strain, at 50.0 µM, active compounds read high
Method in brief: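 mec2-1 yeast strain, carrying an alteration in DNA damage repair or cell cycle control, was exposed to compounds; growth inhibition was measured relative to vehicle-treated controls.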

[3] = NCI Yeast Anticancer Drug Screen. Data for the sgs1 mgt1 strain (AID 161);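 also: 0% = growth of cultures given vehicle only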; conditions: S. cerevisiae sgs1 mgt1 strain, at 50.0 µM, active compounds read high
Method in brief: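 Percent growth inhibition was derived by comparing compound-exposed mutant yeast with vehicle-exposed cultures. The strain carries alterations in DNA damage repair.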

[4] = NCI Yeast Anticancer Drug Screen. Data for the cln2 rad14 strain (AID 165);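 also: 0% = growth equal to vehicle treated cultures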; conditions: S. cerevisiae cln2 rad14 strain, at 50.0 µM, active compounds read high
Method in brief: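 Yeast carrying cln2 and rad14 alterations (cell cycle control and DNA damage repair) were exposed to compounds. Growth inhibition was measured against vehicle-treated controls.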

[5] = NCI Yeast Anticancer Drug Screen. Data for the bub3 strain (AID 167); conditions: S. cerevisiae bub3 mutant strain, at 50.0 µM, active compounds read high
Method in brief: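 In this screen, a yeast mutant lacking normal mitotic checkpoint function is challenged with compound. Relative growth versus vehicle gives the inhibition value.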

[6] = NCI Yeast Anticancer Drug Screen. Data for the mlh1 rad18 strain (AID 175); conditions: S. cerevisiae mlh1 rad18 strain growth inhibition; at 50.0 µM; active compounds read high
Method in brief: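 Growth inhibition of the yeast strain was measured after compound exposure and expressed relative to vehicle-treated controls. The strain carries defined defects in DNA damage repair.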

Compound	growth inhibition [1]	growth inhibition [2]	growth inhibition [3]	growth inhibition [4]	growth inhibition [5]	growth inhibition [6]
CC(=O)C1CCC2C3CCC4CC(O)CCC4(C)C3CCC12C (stereo not given)	6.2%	-59%	16.8%	26.8%	10%	-7.3%
O=C(CCC1CCCCN1)Nc1ccc2c(c1)C(=O)c1ccc(NC(=O)CCN3CCCCC3)cc1C2=O (stereo not given)	6.2%	9.2%	-1.9%	9.3%	-12.6%	6.8%
CC(=O)CC(C)=O.CC(=O)CC(C)=O.[Cl][Sn][c]1ccccc1	40.8%	23.7%	49.6%	8.4%	35.1%	57.5%
C=C(CC(=O)O)C(=O)O	-2.25%	2.8%	-3.85%	6.2%	6.05%	4.9%
C[N+](C)=C(Cl)Cl	1.75%	-30.1%	-8.1%	4.15%	-7.85%	-12.9%
C/C=C/C(=O)[O-].N.N.N.N.N.[Co+3].[O-][Cl+3]([O-])([O-])[O-]	-10.4%	-5.85%	-7.6%	9.35%	-12.8%	-36.1%
[C-]#[O+].[Cl][Ru]([Cl])([Cl])([Cl])[Cl]	-7.05%	-8.95%	35%	-6.75%	11.3%	1.9%
Cc1ccc(C[N+](C)(C)C)cc1	10.6%	-17.6%	6.7%	12.1%	-10.1%	4.5%
CCCC(OP(=S)(OCC)OCC)c1ccc(Cl)cc1 (stereo not given)	-22.5%	-1.5%	2.9%	-32.3%	39%	-1.15%
O=S(=O)(c1ccc(O)cc1)c1ccccc1O	-1.95%	-6.35%	15.2%	3.75%	0.6%	28.9%
CCCCCCCCCCCCCCCCS(=O)(=O)c1ccc(S(=O)(=O)F)cc1NC(=O)C(F)(F)F	-22.4%	-9.9%	-3.6%	24.1%	12.6%	8.2%
O=[N+]([O-])C1(Cl)CCC(Cl)([N+](=O)[O-])CC1 (stereo not given)	5.85%	-6.2%	-2.1%	-23.4%	-14.6%	-18.3%
C=C[CH2][Sn]([Br])([c]1ccccc1)[c]1ccccc1	99.3% (active)	99.2% (active)	99.2% (active)	98.8% (active)	98.8% (active)	99.3% (active)
O=c1[nH]c2ccccc2c(=O)n1-c1ccco1	4.2%	-13.5%	-9%	-15.4%	-25.1%	-1.65%
O=C(CC(O)C(Cl)(Cl)Cl)CC(O)C(Cl)(Cl)Cl (stereo not given)	15%	-0.7%	10.2%	18%	20.4%	13.4%
O=P(NCCCl)(NCCCl)Oc1ccccc1	-19.5%	-0.5%	-18.8%	-16.1%	-7.25%	-13.1%
CP(C)CC[PH+](CC[PH+](C)C)CC[PH+](C)C.[C-]#[O+].[C-]#[O+].[W]	-1.25%	-6.35%	-13.1%	24.4%	-0.45%	-0.9%
O=C(O)C1C2c3ccccc3C(c3ccccc32)C1C(=O)NCC1CC1 (stereo not given)	51.5%	7.55%	10.4%	13.6%	21.4%	24.2%
Oc1ccccc1/C=N/C(O)C(Cl)(Cl)Cl (stereo not given)	30.2%	31.6%	34.9%	41.3%	48.1%	30.6%
CCOC(OCC)/C(=C\N(C)C)N=C(C#N)C#N	0.95%	-2.4%	5.35%	-35.4%	3.25%	-2.05%

Compound	growth inhibition [1]	growth inhibition [2]	growth inhibition [3]	growth inhibition [4]	growth inhibition [5]	growth inhibition [6]
CC1=CC(=O)C2=C(C)C[C@H](O)[C@@H]3[C@H](OC(=O)[C@H]3C)[C@@H]12	-2.45%	2.95%	6.4%	17.2%	6.25%	8.85%
C[N+](C)(Cc1ccc([N+](=O)[O-])cc1)c1ccc(N(CCCl)CCCl)cc1	-4%	-24.3%	-33%	-15.4%	-21.8%	10.8%
O=CNC(CSC(c1ccccc1)c1ccccc1)C(=O)O (stereo not given)	0.25%	-5.55%	-10.9%	-26.4%	20.2%	4.4%
COc1cccc(/C=N/[N-]C(=O)c2ccncc2)c1[O-].[Mn+2].[OH3+]	9.15%	12.5%	7.35%	9.95%	4.7%	20.6%
ClCCN(CCCl)c1ccc(CCCCN2CCCCC2)cc1	20.2%	23.2%	21.2%	14.2%	19.2%	47%
COc1ccc2c(c1)CCC1C2CCC2(C)C1CCC21CCNP(=O)(N(CCCl)CCCl)O1 (stereo not given)	72% (active)	31.4%	72.2% (active)	23.3%	22.4%	38.7%
CN(C)P(=O)(N(C)C)N(C)C.[CH3][Sn]([CH3])([Cl])[Cl]	5.75%	-1.2%	52.4%	49.9%	63.8%	82.2% (active)
Clc1ccc(C(c2ccc(Cl)cc2)c2ccccn2)cc1	98.5% (active)	98.3% (active)	98.5% (active)	97.8% (active)	98.3% (active)	98.4% (active)
CCCC/C=C(/C)C1(CC)C(=O)NC(=O)NC1=O	5.05%	14.2%	-2%	-28.1%	-7.3%	4.6%
[Cl][Hg][Cl].c1ccc(N=P(c2ccccc2)(c2ccccc2)c2ccccc2)cc1	99.7% (active)	99.8% (active)	99.8% (active)	99.5% (active)	99.3% (active)	99.6% (active)
C[Si](C)(C)CS(=O)[O-].[C-]#[O+].[C-]#[O+].[Fe+6].[c-]1[c-][c-][cH-][c-]1	0.1%	8.8%	20.7%	-12.2%	-3.85%	6.65%
CC1(C)c2ccccc2C(c2ccccc2)(c2ccccc2)[N+]1(C)C	63.4%	33.7%	52.2%	21.7%	22.2%	49%
O=[N+]([O-])c1ccc(N=Nc2ccc(N(CCCl)CCCl)cc2)cc1	-4.8%	14.1%	-1.25%	-14.9%	5%	23.5%
CC1(C)CN=C(NN=C(/C=C/c2ccc(C(F)(F)F)cc2)/C=C/c2ccc(C(F)(F)F)cc2)NC1	21.6%	10.4%	15.3%	20.2%	32.2%	46.8%
CN(C)C1CCNCC1	19.7%	5.2%	17%	4.75%	4.6%	-1.5%
NC1CN2CCC1CC2 (stereo not given)	9.35%	-7.65%	-14.6%	11.8%	-8.55%	1.15%
Cc1cc([N+](=O)[O-])c(N)c([N+](=O)[O-])c1	-1.55%	-11.1%	-9.8%	3.6%	-10.8%	-4.75%
COC(=O)[C@H]1[C@H]2CCOC1(c1cc(OC)c(OC)c(OC)c1)c1cc3c(cc1[C@H]2O)OCO3	-5.55%	-63%	-21.6%	-14.3%	-38%	-0.6%
CC(C)N(C(C)C)P(OCCC#N)OC1CC(n2cnc3c(=O)[nH]cnc32)OC1COC(=O)NCCCCCCNC(=O)OC(C)(C)c1ccc(-c2ccccc2)cc1 (stereo not given)	-11.2%	-26.4%	-27%	10%	12.8%	-18.4%
CCCC/C=C/C=C/C=C/CCCCCCCC(=O)OCC(COC(=O)CCCCCCC/C=C/C1C=CC(CCCC)C(C(=O)O)C1C(=O)O)OC(=O)CCCCCCC/C=C/C=C/C=C/CCCC (stereo not given) (tested in a mixture with another compound)	-10.8%	-20.1%	4.55%	-3.85%	7.6%	-0.45%
